Measurements: the supplement of paper PMC11001985

These targets were tested with C#CCNC(=O)CCSSCCC(=O)NCCc1ccc(C=O)c(C=O)c1 (assay: lysine labeling ratio R10:1 (500 µM / 50 µM probe), SILAC-ABPP in living cells; higher = lower intrinsic lysine reactivity toward the probe, active = 2 or less). Conditions: HeLa; probe concentrations 500 vs 50 µM.
Summary of the method: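 Each lysine carries an R value: the filtered median of MS1 peptide ratios of high probe to low probe, with the median then taken over forward and reverse replicates. These came from living SILAC light and heavy HeLa cells in PBS at room temperature labelled with an alkyne-tagged, disulfide-linked lysine probe at 500 µM or 50 µM, in forward and reverse swaps. The lysates were mixed, clicked to biotin-azide, trypsin-digested, captured on neutravidin, released by DTT, alkylated and run by LC-MS/MS on a TIMS-TOF Pro. The highest value allowed is 20.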

UniProt O75369, sequence (O75369 whole entry): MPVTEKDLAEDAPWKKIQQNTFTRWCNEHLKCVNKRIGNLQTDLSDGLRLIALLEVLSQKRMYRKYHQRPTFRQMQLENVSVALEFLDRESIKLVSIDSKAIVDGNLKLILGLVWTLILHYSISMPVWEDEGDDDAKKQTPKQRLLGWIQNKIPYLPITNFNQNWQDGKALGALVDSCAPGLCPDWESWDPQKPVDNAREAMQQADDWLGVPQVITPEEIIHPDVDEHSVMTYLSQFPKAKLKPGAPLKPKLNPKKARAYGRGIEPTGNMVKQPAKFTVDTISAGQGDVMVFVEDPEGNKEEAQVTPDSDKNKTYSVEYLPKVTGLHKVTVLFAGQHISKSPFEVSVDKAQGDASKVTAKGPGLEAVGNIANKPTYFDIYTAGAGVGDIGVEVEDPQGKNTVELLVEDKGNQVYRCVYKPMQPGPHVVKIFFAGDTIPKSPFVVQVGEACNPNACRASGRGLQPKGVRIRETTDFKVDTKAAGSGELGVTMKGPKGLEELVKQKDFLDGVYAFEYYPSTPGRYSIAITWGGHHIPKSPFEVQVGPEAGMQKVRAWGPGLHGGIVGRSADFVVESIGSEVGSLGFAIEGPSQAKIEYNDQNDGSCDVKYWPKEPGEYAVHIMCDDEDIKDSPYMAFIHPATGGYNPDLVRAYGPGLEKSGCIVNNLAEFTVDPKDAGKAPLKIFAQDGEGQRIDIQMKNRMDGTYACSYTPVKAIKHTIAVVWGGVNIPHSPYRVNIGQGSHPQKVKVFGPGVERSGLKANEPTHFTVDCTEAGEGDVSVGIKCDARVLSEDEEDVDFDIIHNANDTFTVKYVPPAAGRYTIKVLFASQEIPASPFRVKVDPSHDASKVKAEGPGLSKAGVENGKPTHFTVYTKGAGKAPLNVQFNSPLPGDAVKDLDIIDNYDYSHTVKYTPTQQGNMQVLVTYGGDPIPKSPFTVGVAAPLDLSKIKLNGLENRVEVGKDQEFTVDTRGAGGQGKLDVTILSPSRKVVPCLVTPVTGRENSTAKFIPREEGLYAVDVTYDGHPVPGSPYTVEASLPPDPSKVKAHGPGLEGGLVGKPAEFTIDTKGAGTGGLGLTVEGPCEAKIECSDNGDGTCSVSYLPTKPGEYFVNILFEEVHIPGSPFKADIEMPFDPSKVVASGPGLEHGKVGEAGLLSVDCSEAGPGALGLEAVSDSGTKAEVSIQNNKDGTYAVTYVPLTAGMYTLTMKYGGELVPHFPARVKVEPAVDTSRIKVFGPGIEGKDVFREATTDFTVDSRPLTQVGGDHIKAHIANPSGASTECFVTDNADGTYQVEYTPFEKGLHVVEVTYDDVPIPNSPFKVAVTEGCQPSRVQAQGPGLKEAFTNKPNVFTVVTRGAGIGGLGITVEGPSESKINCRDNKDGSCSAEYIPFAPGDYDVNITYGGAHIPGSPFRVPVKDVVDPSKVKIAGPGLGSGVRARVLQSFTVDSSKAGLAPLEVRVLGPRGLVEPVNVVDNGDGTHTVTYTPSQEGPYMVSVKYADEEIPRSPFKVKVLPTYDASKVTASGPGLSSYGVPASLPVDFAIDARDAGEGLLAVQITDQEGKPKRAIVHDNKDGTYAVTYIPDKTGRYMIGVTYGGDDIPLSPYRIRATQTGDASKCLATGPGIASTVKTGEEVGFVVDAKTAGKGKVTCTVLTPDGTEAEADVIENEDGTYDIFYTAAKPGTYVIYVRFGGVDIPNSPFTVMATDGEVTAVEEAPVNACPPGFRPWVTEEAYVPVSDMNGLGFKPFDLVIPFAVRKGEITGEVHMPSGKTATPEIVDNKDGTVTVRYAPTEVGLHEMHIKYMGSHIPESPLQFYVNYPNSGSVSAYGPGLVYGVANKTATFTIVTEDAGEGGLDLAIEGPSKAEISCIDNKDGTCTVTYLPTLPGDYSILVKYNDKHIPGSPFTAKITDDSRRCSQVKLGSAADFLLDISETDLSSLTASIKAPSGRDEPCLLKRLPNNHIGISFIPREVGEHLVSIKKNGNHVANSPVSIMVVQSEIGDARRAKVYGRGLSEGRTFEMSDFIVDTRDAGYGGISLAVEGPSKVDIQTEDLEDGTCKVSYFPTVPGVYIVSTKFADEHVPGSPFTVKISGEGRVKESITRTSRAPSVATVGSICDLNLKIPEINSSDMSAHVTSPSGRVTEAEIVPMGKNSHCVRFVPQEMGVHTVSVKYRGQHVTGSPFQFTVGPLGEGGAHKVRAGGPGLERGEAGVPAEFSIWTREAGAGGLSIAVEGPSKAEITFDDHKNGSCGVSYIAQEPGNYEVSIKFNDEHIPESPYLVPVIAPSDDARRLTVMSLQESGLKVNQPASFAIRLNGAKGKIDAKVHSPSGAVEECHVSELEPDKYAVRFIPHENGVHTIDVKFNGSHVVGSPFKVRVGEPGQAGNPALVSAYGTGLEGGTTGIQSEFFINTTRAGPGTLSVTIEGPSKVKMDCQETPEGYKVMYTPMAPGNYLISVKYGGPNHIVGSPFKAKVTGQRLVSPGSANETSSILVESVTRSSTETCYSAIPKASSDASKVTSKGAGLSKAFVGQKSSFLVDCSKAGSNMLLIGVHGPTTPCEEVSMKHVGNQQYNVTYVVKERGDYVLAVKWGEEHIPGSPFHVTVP
UniProt P12814, sequence (P12814 whole entry): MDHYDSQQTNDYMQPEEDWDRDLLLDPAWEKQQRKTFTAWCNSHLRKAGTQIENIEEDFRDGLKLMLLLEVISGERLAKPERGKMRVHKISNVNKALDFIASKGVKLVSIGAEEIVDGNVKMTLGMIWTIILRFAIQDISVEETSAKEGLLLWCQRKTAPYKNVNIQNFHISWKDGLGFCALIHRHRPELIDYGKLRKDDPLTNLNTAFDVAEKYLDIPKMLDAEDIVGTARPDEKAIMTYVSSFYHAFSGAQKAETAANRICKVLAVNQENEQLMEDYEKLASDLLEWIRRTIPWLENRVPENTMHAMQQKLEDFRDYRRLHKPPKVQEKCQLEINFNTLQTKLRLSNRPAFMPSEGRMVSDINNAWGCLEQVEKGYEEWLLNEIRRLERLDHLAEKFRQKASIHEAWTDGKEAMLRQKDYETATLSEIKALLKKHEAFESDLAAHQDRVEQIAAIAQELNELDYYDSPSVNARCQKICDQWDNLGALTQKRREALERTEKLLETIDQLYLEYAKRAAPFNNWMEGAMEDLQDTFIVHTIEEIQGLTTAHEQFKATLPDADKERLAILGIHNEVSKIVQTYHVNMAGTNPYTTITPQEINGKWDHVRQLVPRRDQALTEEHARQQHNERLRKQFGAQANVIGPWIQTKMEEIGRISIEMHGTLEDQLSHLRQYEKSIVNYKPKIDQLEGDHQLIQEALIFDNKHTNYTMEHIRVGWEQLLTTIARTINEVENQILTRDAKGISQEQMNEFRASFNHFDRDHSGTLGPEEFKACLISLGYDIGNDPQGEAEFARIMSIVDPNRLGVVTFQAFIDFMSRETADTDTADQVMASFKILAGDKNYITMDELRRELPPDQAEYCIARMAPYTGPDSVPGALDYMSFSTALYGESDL
UniProt Q9Y6N7, sequence (Q9Y6N7 whole entry): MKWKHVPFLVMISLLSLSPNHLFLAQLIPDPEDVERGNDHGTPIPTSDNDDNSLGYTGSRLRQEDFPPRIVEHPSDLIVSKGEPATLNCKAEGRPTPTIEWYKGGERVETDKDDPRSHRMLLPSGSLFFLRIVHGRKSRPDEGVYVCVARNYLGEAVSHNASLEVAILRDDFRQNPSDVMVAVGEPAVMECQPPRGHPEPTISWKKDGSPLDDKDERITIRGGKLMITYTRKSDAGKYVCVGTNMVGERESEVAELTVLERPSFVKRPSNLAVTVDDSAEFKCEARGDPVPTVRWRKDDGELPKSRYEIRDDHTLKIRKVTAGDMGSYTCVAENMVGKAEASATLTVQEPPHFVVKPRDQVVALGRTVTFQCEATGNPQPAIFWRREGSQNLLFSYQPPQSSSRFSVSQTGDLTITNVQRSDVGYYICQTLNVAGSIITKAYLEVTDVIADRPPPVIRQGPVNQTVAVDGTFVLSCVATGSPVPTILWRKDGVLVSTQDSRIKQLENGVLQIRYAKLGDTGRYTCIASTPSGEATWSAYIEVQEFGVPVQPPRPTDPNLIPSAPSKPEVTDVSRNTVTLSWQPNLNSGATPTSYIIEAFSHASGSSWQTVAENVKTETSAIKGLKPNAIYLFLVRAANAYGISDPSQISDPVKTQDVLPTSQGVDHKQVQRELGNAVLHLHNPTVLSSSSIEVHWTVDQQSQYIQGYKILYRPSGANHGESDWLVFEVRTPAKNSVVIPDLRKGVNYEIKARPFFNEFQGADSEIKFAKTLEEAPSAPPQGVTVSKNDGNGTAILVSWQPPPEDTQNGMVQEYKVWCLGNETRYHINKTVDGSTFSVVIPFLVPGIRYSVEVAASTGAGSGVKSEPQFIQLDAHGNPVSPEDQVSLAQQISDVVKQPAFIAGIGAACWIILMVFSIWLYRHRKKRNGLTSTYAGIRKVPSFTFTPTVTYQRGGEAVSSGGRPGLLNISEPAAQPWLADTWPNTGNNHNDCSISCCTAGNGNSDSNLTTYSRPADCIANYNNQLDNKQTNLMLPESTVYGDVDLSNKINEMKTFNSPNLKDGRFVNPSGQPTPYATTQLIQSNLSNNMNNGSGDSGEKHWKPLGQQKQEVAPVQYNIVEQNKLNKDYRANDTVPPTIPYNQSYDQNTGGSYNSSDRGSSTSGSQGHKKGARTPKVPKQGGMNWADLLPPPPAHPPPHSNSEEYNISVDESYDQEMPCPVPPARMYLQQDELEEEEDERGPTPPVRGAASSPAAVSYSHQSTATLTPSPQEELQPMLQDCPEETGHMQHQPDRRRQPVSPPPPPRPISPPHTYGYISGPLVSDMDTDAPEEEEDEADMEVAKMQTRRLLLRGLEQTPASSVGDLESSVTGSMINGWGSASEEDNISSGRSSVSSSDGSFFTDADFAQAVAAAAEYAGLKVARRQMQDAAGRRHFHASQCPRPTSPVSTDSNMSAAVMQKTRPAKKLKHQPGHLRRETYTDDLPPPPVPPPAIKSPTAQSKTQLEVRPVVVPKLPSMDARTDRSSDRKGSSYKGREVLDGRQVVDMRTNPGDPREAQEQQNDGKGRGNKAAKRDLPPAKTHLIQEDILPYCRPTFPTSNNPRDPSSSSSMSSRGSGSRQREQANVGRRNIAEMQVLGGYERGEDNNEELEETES

Target | lysine labeling ratio R10:1
IGSF3 (lysine site: K811) (UniProt O75054) | 3.23 (inactive)
B2M (lysine site: K111) (UniProt P61769) | 15.6 (inactive)
LAMB1 (lysine site: K1757) (UniProt P07942) | 5.94 (inactive)
ITGA2 (lysine site: K1038) (UniProt P17301) | 2.81 (inactive)
DNAJC9 (lysine site: K198) (UniProt Q8WXX5) | 2.94 (inactive)
CXADR (lysine site: K88) (UniProt P78310) | 1.11 (active)
UniProt Q6NZI2 (lysine site: K258) | 9.27 (inactive)
UniProt Q9UHI8 (lysine site: K619) | 2.67 (inactive)
UniProt P48047 (lysine site: K84) | 4.75 (inactive)
UniProt P62888 (lysine site: K44) | 2.17 (inactive)
PTGFRN (lysine site: K435) (UniProt Q9P2B2) | 5.47 (inactive)
ENO1 (lysine site: K262) (UniProt P06733) | 2.83 (inactive)
CD58 (lysine site: K62) (UniProt P19256) | 5.48 (inactive)
SFN (lysine site: K77) (UniProt P31947) | 3.35 (inactive)
COL5A1 (lysine site: K905) (UniProt P20908) | 3.42 (inactive)
FLNB (lysine site: K1005) (UniProt O75369) | 4.49 (inactive)
UniProt P16144 (lysine site: K510) | 2.83 (inactive)
UniProt P08727 (lysine site: K118) | 3.16 (inactive)
AHNAK (lysine site: K134) (UniProt Q09666) | 1.99 (active)
UniProt Q8N441 (lysine site: K34) | 3.03 (inactive)

Target | lysine labeling ratio R10:1
CD151 (lysine site: K132) (UniProt P48509) | 2.31 (inactive)
ROBO1 (lysine site: K282) (UniProt Q9Y6N7) | 2.01 (inactive)
UniProt Q13275 (lysine site: K581) | 3.3 (inactive)
APOO (lysine site: K51) (UniProt Q9BUR5) | 0.799 (active)
SPTBN1 (lysine site: K1913) (UniProt Q01082) | 4.33 (inactive)
TSPAN3 (lysine site: K110) (UniProt O60637) | 4.07 (inactive)
ITGA6 (lysine site: K986) (UniProt P23229) | 1.78 (active)
VIM (lysine site: K334) (UniProt P08670) | 5.58 (inactive)
CD44 (lysine site: K158) (UniProt P16070) | 4.38 (inactive)
FLNB (lysine site: K1584) (UniProt O75369) | 3.06 (inactive)
ARHGDIA (lysine site: K43) (UniProt P52565) | 1.51 (active)
UniProt P62829 (lysine site: K74) | 3.78 (inactive)
TMED9 (lysine site: K160) (UniProt Q9BVK6) | 5.13 (inactive)
UniProt Q99466 (lysine site: K1372) | 9.22 (inactive)
ACIN1 (lysine site: K143) (UniProt Q9UKV3) | 0.535 (active)
RPS3 (lysine site: K75) (UniProt P23396) | 2.68 (inactive)
DNAJA3 (lysine site: K391) (UniProt Q96EY1) | 1.5 (active)
L1CAM (lysine site: K378) (UniProt P32004) | 14 (inactive)
ACTN1 (lysine site: K492) (UniProt P12814) | 0.906 (active)
ACTN1 (lysine site: K741) (UniProt P12814) | 1.15 (active)
